Results on 73 molecules are retold here after PubChem BioAssay AID434958 (Southern Research Specialized Biocontainment Screening …, 2010).

The campaign covered roughly 1,200 compounds. About 400 (33%) were called active. Not all results are given here. Entries with a potency or affinity are not part of this list. A number with no mark means an inactive call. The rule behind the calls is not given here.

This assay can be described thus: mammalian cell cytotoxicity, dose response, cytotoxicity control (AID 434958).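 Note: cells exposed to compound for 72 hours before readout.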 Particulars: cytotoxicity counter-screen; series mostly up to 40 µM; viability: at the top concentration.
In the case of `Cc1cccnc1NC(=S)NC(=O)c1cncc(Br)c1`, the “viability” value was 97.7%. The figure for `COc1ccc(CNC(=O)C2CCN(S(=O)(=O)c3c(C)noc3/C=C/N(C)C)CC2)cc1` is 99.2%; for `CC(C)(C)C1CCC(OCC(O)CN2CCN(c3ccccn3)CC2)CC1` (stereo not drawn) it is 92.3%; for `COc1ccc(-c2csc(-c3cccs3)n2)c(OC)c1` it is 91%.

For the molecule `CCC(=O)Oc1oc(-c2ccccc2)nc1C=Nc1ccc(C)cc1`, the “viability” value is 85.8%.

For the molecule `CCn1cc(C(=O)O)c(=O)c2cc(F)c(N3CCN(C(=S)NC(=O)c4ccccc4C)CC3)cc21`, the “viability” value is 96.7%. With `COC(=O)c1cc(OC)c(OC)cc1NC(=S)N1CCN(C)CC1`, the “viability” value was 97.6%. Take `Cc1nnc(SCC2=C(C(=O)O)N3C(=O)C(NC(=O)COc4ccc(F)cc4)C3SC2)s1` (stereo not drawn): the “viability” value was 109%.

With `COc1ccc(C(=O)Nc2cccc3c2CCCC3)c(OC)c1`, the “viability” value was 89.2%. With `CC1CN(C(=S)NC(=O)c2cccc([N+](=O)[O-])c2)CC(C)O1` (stereo not drawn) the figure was 97.2%. With `COc1cc(C(=S)N2CCOCC2)ccc1OC(=O)c1ccc([N+](=O)[O-])cc1[N+](=O)[O-]` the figure was 84.7%. The figure for `O=C(Oc1c(-c2ccccc2)c(=O)n2c3c(cccc13)CC2)c1cccc([N+](=O)[O-])c1` is 99%; for `CN(C)c1ccc(/C=N/NC(N)=S)cc1[N+](=O)[O-]` it is 101%; for `O=C(CCCCCN1C(=O)c2cccc([N+](=O)[O-])c2C1=O)Nc1ccccc1F` it is 105%.

Consider `CC(=O)NC(=S)Nc1ccc(NC(=O)c2cccs2)cc1`, for which the “viability” value is 107%. In the case of `CCN=c1scc(-c2ccccc2)n1/N=C/c1ccccn1`, the “viability” value was 89.3%.

For the molecule `CC1CCc2nc(NC(=O)C3COc4ccccc4O3)sc2C1` (stereo not drawn), the “viability” value is 84.2%. With `COc1ccc(CCNCc2csc3nc4ccccc4n23)cc1OC` the figure was 90%; with `Cc1cc(C)cc(NC(=S)NN)c1`, 80.8%; with `CSc1ccc(/C=C/C(=O)NC23CC4CC(CC(C4)C2)C3)cc1`, 85.6%. The figure for `c1ccc(-c2cc3ccccc3[nH]2)cc1` is 99.8%; for `C/C(=N\NC(=O)c1cc2c(s1)CCC(C)C2)c1ccc[nH]1` (stereo not drawn) it is 93.7%; for `Cc1cccc2c(C(=O)n3cccn3)cc(-c3ccccc3Cl)nc12` it is 104%. With `O=C(Oc1c(-c2ccccc2)c(=O)n2c3c(cccc13)CC2)c1ccc(F)cc1` the figure was 104%. `COc1ccc(OC)c(-c2cc(C(=O)Nc3c(C)n(C)n(-c4ccccc4)c3=O)no2)c1`: the “viability” value was 84.8%. The figure for `COc1ccccc1-c1cc(C(=O)Nc2c(C)n(C)n(-c3ccccc3)c2=O)no1` is 100%; for `O=C(CCSc1ccc(Cl)c(Cl)c1)NC12CC3CC(CC(C3)C1)C2` it is 85.1%.

For `COc1ccnc(CS(=O)c2nc3cc(OC(F)F)ccc3[nH]2)c1OC` (stereo not drawn), the “viability” value was 99.2%. With `O=C(Nc1ccccc1N1CCCC1)c1ccc2c(c1)OCO2` the figure was 91%.

On to `O=C(CSc1ccc([N+](=O)[O-])cn1)Nc1ccc(N2CCOCC2)cc1`, for which the “viability” value was 101%. The figure for `CC(C(=O)Nc1cc([N+](=O)[O-])ccc1Cl)N1CCN(c2ccccc2O)CC1` (stereo not drawn) is 83.3%. Consider `O=C(Nc1ccc(N2CCCCC2)cc1)c1cc([N+](=O)[O-])cc([N+](=O)[O-])c1`, for which the “viability” value is 83.6%.

In the case of `CCOC(=O)COc1ccc2nsnc2c1`, the “viability” value is 105%. The figure for `CN(C)c1ccc(N=Nc2cccc3ccoc23)cc1` is 89.5%. With `N#C/C(C(=O)NCc1ccco1)=C1/SC=C(c2ccccc2)N1c1ccccc1` the figure was 92%. Consider `CCOc1ccc(-c2nc(-c3ccccc3C)no2)cc1`, for which the “viability” value was 96.4%. With `COc1cc(NC(=S)NC(=O)c2ccco2)ccc1NC(=O)C(C)C` the figure was 96.5%; with `Cc1n[nH]c(C)c1CCCOc1ccccc1`, 98.6%. `COc1cc(NC(=O)c2ccccc2)c(OC)cc1NC(=O)CN1CCOCC1`: the “viability” value is 112%. The figure for `COc1ccc(C(=O)CN(C(=O)c2ccc(Cl)cc2)N2C(=O)c3ccccc3C2=O)cc1` is 98.5%.

Consider `COc1cc(NC(=O)c2ccccc2Cl)ccc1NC(=O)c1ccco1`, for which the “viability” value was 91.6%. Regarding `O=C(CN1CCN(S(=O)(=O)c2ccc(F)cc2)CC1)Nc1ccc2c(c1)OCCO2`, the “viability” value was 97.2%.

`O=c1[nH]c(CSc2nnc3ccccn23)nc2ccccc12`: the “viability” value was 104%.

Consider `O=C(CCN1C(=O)/C(=C/c2ccccc2F)SC1=S)Nc1ccccn1`, for which the “viability” value was 103%. In the case of `Cc1ccc(C(=O)NN2C(=O)/C(=C/c3cccn3C)SC2=S)cc1`, the “viability” value was 97.2%.

Turning to `CN(c1ccc(OCC(=O)Nc2ccc3[nH]c(=O)[nH]c3c2)cc1)S(=O)(=O)c1ccc(Cl)cc1`, the “viability” value is 106%.

Consider `CCN1C(=O)C(O)(CC(=O)c2ccc(-n3cccc3)cc2)c2ccccc21` (stereo not drawn), for which the “viability” value is 95.4%. Regarding `NC(=O)Nc1ccc(C(=O)OCC(=O)Nc2ccc(Cl)cn2)cc1`, the “viability” value is 103%.

With `O=C(Cn1ncc2c3ccccc3n(Cc3ccccc3F)c2c1=O)NCCCN1CCCC1=O`, the “viability” value is 84.4%. Turning to `CSc1nc(-c2ccc(Cl)cc2)nn1S(=O)(=O)c1ccccc1`, the “viability” value was 89.6%. With `Cc1cccc(N2CCN(CC3CCCCC3)CC2)c1C` the figure was 102%; with `CCOC(=O)Cc1nc2ccccc2[nH]1`, 107%. `CCOC(=O)c1[nH]c2ccccc2c1NC(=O)Nc1ccc(OC)cc1`: the “viability” value was 97.4%.

On to `COc1ccc(CNC(=O)c2sc3nc4c(c(C(F)(F)F)c3c2N)CCC4)cc1`, for which the “viability” value was 94.8%. With `O=C(O)CSc1ncnc2c1sc1nc(-c3ccccc3)c3c(c12)CCC3` the figure was 91.9%; with `CC(C)(C)c1ccc(C(=O)Oc2ccc3c(c2)OCC3=O)cc1`, 86.2%. In the case of `CS/C(N)=N/N=C/c1cc(Br)cc(Br)c1O`, the “viability” value is 96.2%. With `CCOC(=O)N1CCN(C(=O)CSc2nnc(-c3ccccc3OC)o2)CC1` the figure was 96.8%; with `O=C(N/N=C/c1cccc(NC(=O)c2ccc(Cl)cc2)c1)c1cccc(O)c1`, 88.1%; with `NNC(=O)c1cccc(O)c1`, 103%. On to `Cc1cc(C2C(=O)c3ccccc3C2=O)c(C)c(C)c1C`, for which the “viability” value is 90.2%. On to `CCOC(=O)c1ccc(-c2ccc(C=O)o2)cc1`, for which the “viability” value was 99.5%.

On to `CCCCNC(=O)/C(=C/c1ccccc1)NC(C)=O`, for which the “viability” value is 106%.

On to `COc1ccc([C@H]2CC(=O)C=C(/C=C/c3ccccc3)C2)cc1OC`, for which the “viability” value is 82%. With `NS(=O)(=O)c1cccnc1Nc1c(Cl)cccc1Cl` the figure was 103%; with `COCCSc1nc2sc3c(c2c(=O)n1-c1ccccc1)CCN(C)C3`, 98.3%. For the molecule `CCOC(=O)C1CCCN(c2ccc(NC(=O)c3snc4c(=O)[nH]cnc34)cc2)C1` (stereo not drawn), the “viability” value was 103%.

`O=C(COC(=O)c1ccc([N+](=O)[O-])s1)NCc1ccccc1`: the “viability” value is 97.2%. With `Cc1ccsc1C(=O)NNC(=O)c1csc(N2CCOCC2)n1` the figure was 102%; with `COC(=O)c1ccc(/C=N/NC(=O)c2cccc(F)c2)cc1`, 94.4%; with `COc1ccc2ccccc2c1/C=N/NC(=O)c1cccc(Br)c1`, 82.7%. With `COc1ccc(/C=C/C(=O)N(C(C)C)C(C)C)cc1Br`, the “viability” value was 97%. The figure for `COc1cc(/C=C/C(=O)NC(C)(C)C)ccc1OCc1ccccc1` is 91.2%.
